“And” between values parts separate entries of the source, which are not always exact repeats. Equal values may be shown once. The campaign covered roughly 5,500 compounds. About 2,000 (36%) were called active. Another 18% or so got no clear call; they are omitted. No stated cut-off is given here; in the data, active means normalized growth mostly below about 0.91 (no sharp cut-off); inconclusive means no clear call, values can overlap the other calls; inactive means mostly above about 0.92. Some of the results follow.
Assay: chemical genetic growth profiling, strain panel (AID 1159580);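 further: tested at 20 µM; growth read once vehicle control cultures reached saturation at 30 °C; 1 = growth at the plate median or of vehicle wells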
Settings: S. cerevisiae deletion strains, growth OD

Measured: normalized growth

CC(C)c1c(O)ccc2c1CCC1C(C)(C)CCC[C@]21C (stereo partly specified)
active: locus YAL013W, strain DEP1, stronger effect = lower value 0.063 | locus YAL021C, strain ccr4, stronger effect = lower value 0.888 | locus YAL026C, strain drs2, stronger effect = lower value 0.451 | locus YAL030W, strain snc1, stronger effect = lower value 0.319 | locus YBL061C, strain skt5, stronger effect = lower value 0.329 | locus YBR009C, strain hhf1, stronger effect = lower value 0.182 | locus YBR021W, strain FUR4, stronger effect = lower value 0.517 | locus YBR023C, strain chs3, stronger effect = lower value 0.43 | locus YBR171W, strain sec66, stronger effect = lower value 0.606 | locus YBR229C, strain ROT2, stronger effect = lower value 0.245 | locus YBR231C, strain swc5, stronger effect = lower value 0.258 | locus YBR279W, strain paf1, stronger effect = lower value 0.769 | locus YCL011C, strain gbp2, stronger effect = lower value 0.365 | locus YCL016C, strain dcc1, stronger effect = lower value 0.353 | locus YCL029C, strain bik1, stronger effect = lower value 0.29 | locus YCR088W, strain abp1, stronger effect = lower value 0.848 | locus YDL035C, strain GPR1, stronger effect = lower value 0.118 | locus YDL040C, strain nat1, stronger effect = lower value 0.749 | locus YDL074C, strain BRE1, stronger effect = lower value 0.111 | locus YDL101C, strain DUN1, stronger effect = lower value 0.185 | locus YDL134C, strain PPH21, stronger effect = lower value 0.0876 | locus YDL185W, strain tfp1, stronger effect = lower value 0.135 | locus YDL192W, strain arf1, stronger effect = lower value 0.139 | locus YDR069C, strain doa4, stronger effect = lower value 0.842 | locus YDR101C, strain arx1, stronger effect = lower value 0.43 | locus YDR137W, strain rgp1, stronger effect = lower value 0.134 | locus YDR150W, strain NUM1, stronger effect = lower value 0.399 | locus YDR159W, strain sac3, stronger effect = lower value 0.304 | locus YDR162C, strain NBP2, stronger effect = lower value 0.0592 | locus YDR195W, strain ref2 0.163 | locus YDR297W, strain sur2, stronger effect = lower value 0.353 | locus YDR318W, strain mcm21, stronger effect = lower value 0.182 | locus YDR335W, strain msn5, stronger effect = lower value 0.863 | locus YDR388W, stronger effect = lower value 0.38 | locus YDR392W, strain spt3, stronger effect = lower value 0.141 | locus YDR502C, strain sam2, stronger effect = lower value 0.185 | locus YEL003W, strain gim4, stronger effect = lower value 0.543 | locus YEL061C, strain CIN8 (second series), stronger effect = lower value 0.667 | locus YER015W, strain faa2, stronger effect = lower value 0.548 | locus YER016W, strain bim1, stronger effect = lower value 0.302 | locus YER110C, stronger effect = lower value 0.713 | locus YER155C, strain BEM2, stronger effect = lower value 0.0776 | locus YER167W, strain BCK2, stronger effect = lower value 0.0994 | locus YGL078C, strain dbp3, stronger effect = lower value 0.835 | locus YGL086W, strain mad1, stronger effect = lower value 0.135 | locus YGL167C, strain pmr1, stronger effect = lower value 0.248 | locus YGL227W, strain vid30, stronger effect = lower value 0.691 | locus YGL240W, strain doc1, stronger effect = lower value 0.822 | locus YGL248W, strain PDE1, stronger effect = lower value 0.113 | locus YGL253W, strain hxk2, stronger effect = lower value 0.67 | locus YGR135W, strain pre9, stronger effect = lower value 0.373 | locus YGR252W, strain gcn5, stronger effect = lower value 0.212 | locus YHR013C, strain ard1, stronger effect = lower value 0.548 | locus YHR027C, strain rpn1, stronger effect = lower value 0.527 | locus YHR030C, strain SLT2, stronger effect = lower value 0.06 and 0.129 | locus YHR079C, strain IRE1 (second series), stronger effect = lower value 0.335 | locus YHR079C, strain IRE1, stronger effect = lower value 0.215 | locus YHR094C, strain hxt1, stronger effect = lower value 0.272 | locus YHR129C, strain ARP1, stronger effect = lower value 0.0824 | locus YHR142W, strain chs7, stronger effect = lower value 0.682 | locus YHR200W, strain rpn10, stronger effect = lower value 0.309 | locus YIL066C, strain RNR3, stronger effect = lower value 0.111 | locus YIL073C, strain SPO22, stronger effect = lower value 0.181 | locus YIL125W, strain kgd1, stronger effect = lower value 0.395 | locus YIR030C, strain dcg1, stronger effect = lower value 0.292 | locus YJL095W, strain BCK1 (second series), stronger effect = lower value 0.103 | locus YJL095W, strain BCK1, stronger effect = lower value 0.0705 and 0.204 | locus YJL129C, strain trk1, stronger effect = lower value 0.259 | locus YJL134W, strain LCB3, stronger effect = lower value 0.373 | locus YJL164C, strain tpk1, stronger effect = lower value 0.197 | locus YJL166W, strain qcr8, stronger effect = lower value 0.32 | locus YJL168C, strain set2, stronger effect = lower value 0.725 | locus YJL187C, strain SWE1 (second series), stronger effect = lower value 0.117 | locus YJL187C, strain SWE1, stronger effect = lower value 0.403
inactive: locus YCL069W, strain vba3, stronger effect = lower value 0.932 | locus YDL005C, strain med2, stronger effect = lower value 0.961 | locus YDR001C, strain nth1, stronger effect = lower value 1 | locus YDR334W, strain swr1, stronger effect = lower value 0.974 | locus YEL037C, strain rad23, stronger effect = lower value 0.991 | locus YER111C, strain swi4, stronger effect = lower value 0.971 | locus YER155C, strain BEM2 (second series), stronger effect = lower value 0.925 | locus YFR010W, strain ubp6, stronger effect = lower value 0.929 | locus YGL173C, strain kem1, stronger effect = lower value 0.947 | locus YJL092W, strain hpr5, stronger effect = lower value 0.926 | locus YJL115W, strain asf1, stronger effect = lower value 1.02 | locus YJL154C, strain vps35, stronger effect = lower value 1.01
